The list is not random: actives were taken first. Their share in the collection is about 28%.
CYP2C19 inhib: human CYP2C19 inhibition; P33261; CYP2C19 Supersomes, luciferin-H EGE luminescence, 30 min; 96,000 compounds, 21% hits; inhibition, % at 5 µM;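 active = CYP2C19 inhibition above a set limit at 5 µM in the primary screen, cut at about 50% in these data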;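 also: plate controls were negative control wells for no effect and 2.5 mM tranylcypromine positive control for full effect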
CYP2C19 activ: activators of human cytochrome P450 2C19 | recombinant CYP2C19, luciferin-H EGE luminescence; hits give high values; 0 = fully inhibited enzyme, 1 = untreated enzyme | P33261 | activation factor at 5 µM | 96,000 tested, under 10 active;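 active = activation factor of at least 2 at 5 µM in the primary screen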;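 also: 0 = wells with 2.5 mM tranylcypromine and 1 = vehicle-only wells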
PLK1 PBD inh: blocks phosphopeptide binding to human Plk1 polo box domain; Plk1 PBD phosphopeptide binding, fluorescence polarization; inhibition, %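 (tested at about 20 µM)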; 97,000 compounds, 0.13% hits; AID 693; in the data active = inhibition above about 34%, passing the limit was not always enough
Target sequence (P53350 whole entry, looked up, the tested form may be a part): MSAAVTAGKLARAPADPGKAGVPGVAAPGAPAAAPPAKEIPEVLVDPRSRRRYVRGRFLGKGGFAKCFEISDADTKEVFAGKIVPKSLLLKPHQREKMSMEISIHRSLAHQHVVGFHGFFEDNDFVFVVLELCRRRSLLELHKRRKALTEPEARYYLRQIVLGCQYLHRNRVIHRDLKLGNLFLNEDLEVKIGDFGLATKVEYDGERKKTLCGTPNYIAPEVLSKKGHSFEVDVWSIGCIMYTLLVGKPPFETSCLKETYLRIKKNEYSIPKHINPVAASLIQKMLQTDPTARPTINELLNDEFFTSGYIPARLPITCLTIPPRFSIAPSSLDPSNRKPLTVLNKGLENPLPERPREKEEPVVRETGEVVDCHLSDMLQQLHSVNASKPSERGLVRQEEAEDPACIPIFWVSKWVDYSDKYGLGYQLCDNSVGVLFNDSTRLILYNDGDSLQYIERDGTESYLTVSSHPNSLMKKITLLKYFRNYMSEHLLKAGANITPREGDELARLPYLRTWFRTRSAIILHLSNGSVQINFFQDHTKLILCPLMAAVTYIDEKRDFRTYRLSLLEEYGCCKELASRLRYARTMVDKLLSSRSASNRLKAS
CYP2C9 activ: activators of human CYP2C9; P11712; recombinant CYP2C9, luciferin-H conversion, luminescence; hits give high values; factor 1 = untreated enzyme, 0 = blocked; activation factor at 5 µM; 96,000 compounds, 1.4% hits; AID 1024;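 active = activation factor of 2 or more for CYP2C9 at a 5 µM dose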;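 also: 0 = sulfaphenazole-blocked wells and 1 = vehicle-only wells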
CYP2C9 inh: human CYP2C9 inhibition; P11712; CYP2C9 Supersomes, luciferin-H conversion, luminescence; inhibition, % at 5 µM; 96,000 compounds, 20% hits;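 active = blocking of liver enzyme CYP2C9 beyond about 50% at 5 µM, limit read from the data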
PLK1 inh: inhibitors of human PLK1 kinase; P53350; recombinant PLK1 kinase, TR-FRET peptide phosphorylation; inhibition, % at 10 µM; 97,000 compounds, 0.53% hits;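 active = inhibition of 50% or more in the single-concentration screen; inactive = inhibition below 50%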;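 also: 0% = DMSO max control and 100% = H-89 dihydrochloride min control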
* marks the source's active call; other numbers are inactive results; / = not tested or not shown.

SMILES | CYP2C19 inhib | CYP2C19 activ | PLK1 PBD inh | CYP2C9 activ | CYP2C9 inh | PLK1 inh
Cn1c(-c2ccc(F)cc2)cnc1NCc1ccc(C#N)cc1 | 64.4* | 0.4 | 0.0 | 0.4 | 56.6* | 0.6
Cc1cc(C)cc(-n2c(C)cc(C(=O)CSc3nnnn3C)c2C)c1 | 61.3* | 0.4 | -12.4 | 0.4 | 64.3* | 9.4
O=S(=O)(Nc1ccc(S(=O)(=O)Nc2ccccc2)cc1)c1ccccc1 | 28.2 | 0.7 | -11.0 | 0.1 | 89.0* | -7.8
Cc1ccc(CNC(=O)CNS(=O)(=O)c2cccc3nsnc23)cc1 | 30.9 | 0.7 | 1.8 | 0.5 | 52.4* | -0.6
COc1cccc(NC(=O)CSC2=C(C#N)C(c3ccco3)C3=C(CCCC3=O)N2)c1 (stereo not given) | 59.8* | 0.4 | 21.2 | 0.3 | 66.0* | -12.5
Cc1ccc(NC(=O)CSc2nc3ccccc3c3nc(CCc4c(C)n[nH]c4C)nn23)cc1F | -1.7 | 1 | -11.2 | 0.4 | 56.1* | -10.7
O=C(CN1CCCN(S(=O)(=O)c2ccc(Br)cc2)CC1)Nc1ccc2cn[nH]c2c1 | / | / | 17.1 | / | / | -2.8
O=C1/C(=C/c2ccc(F)c(F)c2)CSc2sccc21 | 40.1 | 0.6 | 1.8 | 0.2 | 77.7* | -0.4
COc1ccc(N2C(=O)C(Cl)=C(N3CCCC3)C2=O)cc1 | 33.8 | 0.7 | 26.4 | 0.9 | 5.6 | -14.4
C[N+]1(CCCCCCC(=O)/C=N/O)CCCCCC1 | 6.8 | 0.9 | -6.0 | 1 | 4.3 | -13.0
COC(=O)c1cc2oc(C)cc2n1CC(=O)Nc1ccc(C)c(C)c1 | 37.4 | 0.6 | 15.3 | 0.6 | 39.9 | -7.9
Cn1c(-c2ccc(F)cc2)cnc1NCc1ccc(F)cc1 | 68.9* | 0.3 | 24.6 | 0.7 | 28.1 | -1.0
CCCCCn1nc(C)c2c(C)cc(=O)[nH]c21 | / | / | -21.1 | / | / | -12.2
CCOC(=O)COn1c(=O)c(=O)n(OC)c2ccccc21 | -20.4 | 1.2 | -2.1 | 1 | -1.7 | -11.8
Cc1cc(NC(=O)Cn2nc3c(cc2=O)CCCC3)ccc1Br | 88.0* | 0.1 | -5.6 | 0.6 | 39.4 | -7.5
COc1ccc(CC/C(=N\O)C2(O)CCCCC2)cc1 | 58.5* | 0.4 | 10.9 | 0.3 | 69.8* | 3.2
Cc1ccc(CSc2nnc([C@@H]3CCCN3)o2)cc1 | 50.2* | 0.5 | 28.0 | 0.9 | 7.5 | -7.9
O=C1NC2(CCCCCC2)Cc2ccccc21 | 44.3 | 0.6 | 14.8 | 1.1 | -12.1 | -9.9
Cc1cccc(NC(=O)CN2C(=O)NC(C)(c3ccc4c(c3)OCO4)C2=O)c1 (stereo not given) | 27.3 | 0.7 | 10.0 | 0.3 | 66.9* | -5.8
O=C1OC(NC(=O)c2ccccc2)C(n2cc(CO)nn2)=C1Cl (stereo not given) | 13.0 | 0.9 | 2.7 | 0.3 | 66.3* | -11.4
O=C(Cc1ccccc1)N1CCCC(c2nc(-c3ccc(S(=O)(=O)N4CCCC4)cc3)no2)C1 (stereo not given) | 38.2 | 0.6 | 19.2 | 0.3 | 73.4* | -7.7
COc1ccc(CCNC(=O)CN(c2ccccc2OC)S(C)(=O)=O)cc1OC | 39.9 | 0.6 | 11.8 | 0.6 | 42.4 | -5.2
FC(F)(F)c1ccc(/C=N/N2CCN(Cc3cccc4ccccc34)CC2)cc1 | 0.2 | 1 | 3.8 | 1 | 3.6 | -4.2
CCCCNCc1cc(Br)c(OCc2cccs2)c(OC)c1 | 64.6* | 0.4 | 23.5 | 1.1 | -5.3 | -1.9
O=P(O)(c1ccc(Cl)cc1)c1ccc(Cl)cc1 | 27.2 | 0.7 | 5.6 | 0.6 | 44.2 | -3.4
SMILES | CYP2C19 inhib | CYP2C19 activ | PLK1 PBD inh | CYP2C9 activ | CYP2C9 inh | PLK1 inh
CSCCC(NS(=O)(=O)c1ccc2ccccc2c1)C(=O)O (stereo not given) | -10.2 | 1.1 | -6.1 | 0.9 | 11.7 | -1.4
CC(C)OCCCNC(=O)c1ccccc1Oc1ccccc1 | 30.9 | 0.7 | -3.5 | 0.7 | 32.0 | -14.0
O=C(CSc1ncn[nH]1)N1CCN(c2nnc(-c3ccccc3)c3ccccc23)CC1 | 34.4 | 0.7 | / | 0.7 | 27.1 | /
Cc1cc(C)c(C#N)c(SCC(=O)c2cccs2)n1 | 96.2* | 0 | 3.3 | 0.4 | 61.8* | -15.0
O=C(COc1ccccc1)Nc1nnc(-c2ccccc2)o1 | 5.8 | 0.9 | -9.7 | 0.6 | 36.1 | -6.9
Cc1ccc(NC(=O)CSc2nnc(C3CCCCC3)n2N)cc1F | 84.7* | 0.2 | -2.3 | 0.3 | 71.7* | -12.6
COc1cc(CN(C)CC(=O)c2[nH]c(C)c(C(C)=O)c2C)ccc1OC(F)F | 73.0* | 0.3 | -26.4 | 0.3 | 69.6* | -6.6
CC12CC3CC(C)(C1)CC(C(=O)NC(=S)N1CCOCC1)(C3)C2 | 5.3 | 0.9 | -1.9 | 1 | -4.1 | -10.8
COc1ccccc1N1CCN(C(=O)c2cc3c(=O)n(C)c4ccccc4c3n2C)CC1 | 88.9* | 0.1 | -13.2 | 0.4 | 60.6* | -15.4
O=c1c2c3c(sc2n(CCN2CCCCC2)c(=O)n1Cc1ccco1)CCCCC3 | 45.3 | 0.5 | -19.5 | 0.4 | 60.7* | -1.4
Cc1nnsc1C(=O)Nc1cc(Cl)ccc1Cl | / | / | -1.2 | / | / | -7.9
O=C(COC(=O)CCNS(=O)(=O)c1ccc(Cl)cc1)NCc1ccco1 | 33.6 | 0.7 | -4.5 | 0.9 | 8.9 | -9.3
Cc1cc2ccccc2c(=O)n1CC(=O)NCC(=O)N1CCN(c2ccccc2)CC1 | -17.5 | 1.2 | -15.7 | 2.4* | -140.4 | -2.3
Cc1[nH]nc(-c2ccc(O)c(C)c2O)c1Oc1ccccc1 | 100.3* | 0 | 8.2 | 0 | 100.3* | 3.2
Fc1cccc(-c2oncc2-c2nnnn2-c2ccc(Cl)cc2)c1 | / | / | 20.8 | / | / | -4.6
CCOC(=O)c1sc2nc(NC(=O)COc3ccccc3)sc2c1C | 51.3* | 0.5 | 10.6 | 0.1 | 86.2* | -2.7
Cc1cc(Cl)ccc1OCC(=O)N1CC(C)CC(C)C1 (stereo not given) | 97.8* | 0 | -10.3 | 0.5 | 47.6 | -6.7
CCCn1c(SC(C)C(=O)O)nc2ccccc21 (stereo not given) | 11.4 | 0.9 | -10.9 | 1.3 | -33.5 | -3.7
Cc1ccc(N(CC(=O)NCCSCc2ccco2)S(=O)(=O)c2ccc(C)cc2)cc1 | 70.9* | 0.3 | 17.3 | 0.1 | 87.9* | -11.1
O=C(Cn1c(=O)sc2ccccc21)NCc1ccco1 | 72.5* | 0.3 | -13.4 | 4.4* | -340.4 | 0.3
Cc1noc(C)c1CSc1nnc(-c2ccncc2)n1-c1ccc(Cl)c(Cl)c1 | 83.8* | 0.2 | 9.0 | 0.4 | 59.3* | -8.1
COc1cccc(C(=O)Nc2cc(C)ccc2NC(=O)COc2ccccc2)c1 | -11.4 | 1.1 | 17.3 | 0.9 | 12.4 | -6.5
Cc1ccc(NCc2nnc(SCC(N)=O)n2CCc2ccccc2)cc1 | 1.5 | 1 | 12.7 | 1.1 | -14.3 | -6.7
Cc1onc(-c2c(F)cccc2Cl)c1C(=O)Nc1nc2c(s1)CCCC2 | / | / | -12.5 | / | / | -3.2
COc1cc(N/C=C(\C(C)=O)c2ccccc2)cc(OC)c1 | 72.5* | 0.3 | -26.9 | 0.1 | 85.5* | -10.2
Nn1c(SCC(=O)Nc2ccc(F)cc2)nnc1C1CCCCC1 | -2.4 | 1 | -14.4 | 1 | 4.6 | -3.4

Source: PubChem BioAssay (several laboratories)
